In the supplement of paper PMC10849652:
Targets with a hit are over-represented here; the source holds about 7,900 in all. About 0.6% of all pairs of compound and target were hits.

How the values were obtained:
Assay in all cases: log2 fold change, soluble protein after heating vs DMSO (PISA); higher = thermal stabilisation; K562 cells, 10 uM, 30 min; active = over 0.2 and 3.5 SD of the protein, either way, in both replicates (recomputed)
[1] = compound: Cc1ccc(NC(=O)c2ccc(CN3CC[C@H](N(C)C)C3)c(C(F)(F)F)c2)cc1Nc1nccc(-c2cncnc2)n1 [bafetinib]
Summary of the method: (§1)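 Soluble protein was quantified by TMTpro 16plex LC-MS/MS after channel sums were equalised. It was obtained as the supernatant after 21,000xg for 90 min from pooled aliquots of K562 cells (2×10^6 cells/mL, 10 μM compound, 30 min) heated for 3 min across 48°C-58°C and extracted in PBS with 0.5% NP-40 at 4°C. Thermal stability values are relative to control samples and come from duplicates. They are given as log2 fold changes.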

[2] = compound: Cc1cccc(CC(=O)N2CCc3c2ccc(-c2cn(C)c4ncnc(N)c24)c3F)n1
Summary of the method: as §1

[3] = compound: Cc1cn(-c2cc(NC(=O)c3ccc(C)c(Nc4nccc(-c5cccnc5)n4)c3)cc(C(F)(F)F)c2)cn1 [nilotinib]
Summary of the method: as §1

[4] = compound: Cc1nc(Nc2n[nH]c3c2CN(C(=O)N[C@H](CN(C)C)c2ccccc2)C3(C)C)c2sccc2n1
Summary of the method: as §1

[5] = compound: Cc1nc(Nc2ncc(C(=O)Nc3c(C)cccc3Cl)s2)cc(N2CCN(CCO)CC2)n1 [dasatinib]
Summary of the method: as §1

[6] = compound: Cc1ncc(-c2ccnc(Nc3ccc(S(C)(=O)=O)cc3)n2)n1C(C)C
Summary of the method: as §1

[7] = compound: Cn1cc(-c2ccc3c(c2)CCN3C(=O)Cc2cccc(C(F)(F)F)c2)c2c(N)ncnc21
Summary of the method: as §1

[8] = compound: Cn1cc(-c2ccc3nnc(C(F)(F)c4ccc5ncccc5c4)n3n2)cn1
Summary of the method: as §1

[9] = compound: Cn1cncc1[C@@](N)(c1ccc(Cl)cc1)c1ccc2c(c1)c(-c1cccc(Cl)c1)cc(=O)n2C [tipifarnib]
Summary of the method: as §1

[10] = compound: FC(F)(F)c1ccc(/C=C/c2nc(COc3ccc(CCCCn4ccnn4)cc3)co2)cc1 [mubritinib]
Summary of the method: as §1

[11] = compound: NC(=O)Nc1cc(-c2cccc(F)c2)sc1C(=O)N[C@H]1CCCNC1
Summary of the method: as §1

[12] = compound: NC(=O)c1cnc(N[C@@H]2CCCC[C@@H]2N)nc1Nc1cccc(-n2nccn2)c1
Summary of the method: as §1

[13] = compound: NC1(c2ccc(-c3nc4ccn5c(=O)[nH]nc5c4cc3-c3ccccc3)cc2)CCC1
Summary of the method: as §1

[14] = compound: NCC(=O)Nc1ccc(-n2nc(C(F)(F)F)cc2-c2ccc3c(ccc4ccccc43)c2)cc1
Summary of the method: as §1

[15] = compound: Nc1ccccc1NC(=O)c1ccc(CNC(=O)OCc2cccnc2)cc1 [entinostat]
Summary of the method: as §1

[16] = compound: O=C(CCCCCCC(=O)Nc1ccccc1)NO [vorinostat]
Summary of the method: as §1

[17] = compound: O=C(CCCCCCNC(=O)c1cnc(N(c2ccccc2)c2ccccc2Cl)nc1)NO [citarinostat]
Summary of the method: as §1

[18] = compound: O=C(O)c1ccc2c(c1)nc(Nc1cccc(Cl)c1)c1ccncc12 [silmitasertib]
Summary of the method: as §1

[19] = compound: O=C1NC(=O)C(c2cnc3ccccn23)=C1c1cn2c3c(cc(F)cc13)CN(C(=O)N1CCCCC1)CC2
Summary of the method: as §1

[20] = compound: c1cc(OCCN2CCCCC2)cc(-c2n[nH]c3ccc(-c4nnc[nH]4)cc23)c1
Summary of the method: as §1

Measured: log2 fold change

CNTN4 (UniProt Q8IWV2)
UniProt Q8IWV2, sequence (Q8IWV2 whole entry, looked up): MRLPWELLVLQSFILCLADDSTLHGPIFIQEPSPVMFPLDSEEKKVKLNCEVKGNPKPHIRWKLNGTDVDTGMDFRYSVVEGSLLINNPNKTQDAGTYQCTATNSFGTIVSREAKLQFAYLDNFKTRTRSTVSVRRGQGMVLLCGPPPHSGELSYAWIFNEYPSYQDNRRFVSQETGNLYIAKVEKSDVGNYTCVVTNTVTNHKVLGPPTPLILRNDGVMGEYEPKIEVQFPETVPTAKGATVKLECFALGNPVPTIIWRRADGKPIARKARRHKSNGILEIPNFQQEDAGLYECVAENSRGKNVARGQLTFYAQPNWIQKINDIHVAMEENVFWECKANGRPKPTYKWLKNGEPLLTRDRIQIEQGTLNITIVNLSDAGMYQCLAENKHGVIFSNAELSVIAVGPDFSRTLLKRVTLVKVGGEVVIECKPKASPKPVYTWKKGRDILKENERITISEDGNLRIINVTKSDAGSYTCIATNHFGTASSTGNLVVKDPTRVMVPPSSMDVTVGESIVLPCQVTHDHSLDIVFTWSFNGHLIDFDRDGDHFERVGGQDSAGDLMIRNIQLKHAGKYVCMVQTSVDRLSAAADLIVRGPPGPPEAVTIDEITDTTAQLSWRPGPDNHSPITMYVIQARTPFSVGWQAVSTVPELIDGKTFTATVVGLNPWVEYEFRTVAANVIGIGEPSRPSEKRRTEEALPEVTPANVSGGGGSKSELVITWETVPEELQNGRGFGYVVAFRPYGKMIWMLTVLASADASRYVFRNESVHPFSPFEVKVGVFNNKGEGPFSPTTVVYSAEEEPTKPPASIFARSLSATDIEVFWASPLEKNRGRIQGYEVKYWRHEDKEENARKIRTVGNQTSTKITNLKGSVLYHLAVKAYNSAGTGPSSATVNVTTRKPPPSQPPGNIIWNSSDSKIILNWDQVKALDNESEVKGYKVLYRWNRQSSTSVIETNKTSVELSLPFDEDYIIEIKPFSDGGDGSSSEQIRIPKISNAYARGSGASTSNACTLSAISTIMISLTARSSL
inactive: [1] -0.109 | [2] 0.008 | [3] 0.06 | [4] 0.01 | [5] 0.003 | [6] -0.13 | [7] 0.131 | [8] 0.032 | [9] -0.097 | [10] 0.224 | [11] 0.016 | [12] -0.056 | [13] 0.614 | [14] -0.085 | [15] -0.106 | [16] 0.017 | [17] 0.141 | [18] -0.197 | [19] -0.18 | [20] 0.088

CLTB (UniProt P09497)
UniProt P09497, sequence (P09497 whole entry, looked up): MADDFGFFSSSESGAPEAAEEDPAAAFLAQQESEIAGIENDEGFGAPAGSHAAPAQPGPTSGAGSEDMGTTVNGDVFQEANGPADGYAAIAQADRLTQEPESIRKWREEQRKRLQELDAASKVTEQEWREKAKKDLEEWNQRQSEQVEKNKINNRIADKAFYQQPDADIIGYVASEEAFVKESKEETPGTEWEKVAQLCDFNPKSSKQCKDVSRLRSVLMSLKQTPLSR
inactive: [1] 0.095 | [2] 0.002 | [3] 0.077 | [4] 0.024 | [5] 0.081 | [6] 0.005 | [7] -0.02 | [8] -0.019 | [9] -0.006 | [10] -0.016 | [11] 0.088 | [12] 0.101 | [13] 0.043 | [14] 0.117 | [15] -0.076 | [16] 0.003 | [17] -0.013 | [18] -0.005 | [19] -0.043 | [20] 0.07

COQ7 (UniProt Q99807)
UniProt Q99807, sequence (Q99807 whole entry, looked up): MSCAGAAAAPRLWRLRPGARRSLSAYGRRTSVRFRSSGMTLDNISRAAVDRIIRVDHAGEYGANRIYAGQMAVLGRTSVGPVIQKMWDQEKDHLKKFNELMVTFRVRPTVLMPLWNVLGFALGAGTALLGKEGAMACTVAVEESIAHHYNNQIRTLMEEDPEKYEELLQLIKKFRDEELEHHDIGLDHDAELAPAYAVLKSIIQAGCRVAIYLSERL
inactive: [1] -0.168 | [2] -0.062 | [3] 0.006 | [4] -0.103 | [5] -0.006 | [6] -0.033 | [7] 0.055 | [8] 0.095 | [9] 0.029 | [10] 0.055 | [11] -0.12 | [12] -0.009 | [13] -0.076 | [14] -0.007 | [15] 0 | [16] -0.032 | [17] 0.083 | [18] 0.008 | [19] -0.002 | [20] 0.015

CLCN7 (UniProt P51798)
UniProt P51798, sequence (P51798 whole entry, looked up): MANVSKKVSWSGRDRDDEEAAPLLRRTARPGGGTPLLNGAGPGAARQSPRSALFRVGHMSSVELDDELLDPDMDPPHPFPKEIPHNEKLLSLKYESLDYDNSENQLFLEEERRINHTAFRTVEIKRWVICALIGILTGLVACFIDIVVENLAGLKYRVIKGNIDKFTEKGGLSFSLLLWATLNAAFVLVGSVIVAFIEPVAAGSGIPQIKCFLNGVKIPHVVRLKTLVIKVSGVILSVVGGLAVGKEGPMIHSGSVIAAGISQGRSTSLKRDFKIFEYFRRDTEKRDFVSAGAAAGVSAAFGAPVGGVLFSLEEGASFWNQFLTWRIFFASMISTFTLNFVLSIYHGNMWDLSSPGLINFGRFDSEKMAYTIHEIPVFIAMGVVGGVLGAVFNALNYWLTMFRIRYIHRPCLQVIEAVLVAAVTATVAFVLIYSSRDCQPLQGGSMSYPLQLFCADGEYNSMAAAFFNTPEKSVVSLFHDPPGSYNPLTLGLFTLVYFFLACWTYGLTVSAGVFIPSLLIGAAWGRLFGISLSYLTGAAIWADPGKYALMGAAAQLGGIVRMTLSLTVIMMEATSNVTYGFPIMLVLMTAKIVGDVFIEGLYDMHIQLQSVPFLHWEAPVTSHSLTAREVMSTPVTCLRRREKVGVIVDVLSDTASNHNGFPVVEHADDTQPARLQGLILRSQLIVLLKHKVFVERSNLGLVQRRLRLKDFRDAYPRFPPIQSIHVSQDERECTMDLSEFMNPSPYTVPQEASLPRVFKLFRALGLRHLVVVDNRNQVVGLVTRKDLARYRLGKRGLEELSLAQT
inactive: [1] -0.24 | [2] 0.083 | [3] -0.035 | [4] -0.012 | [5] -0.091 | [6] -0.111 | [7] 0.011 | [8] 0.049 | [9] 0.038 | [10] -0.02 | [11] -0.009 | [12] -0.162 | [14] -0.048 | [15] 0.07 | [16] 0.054 | [17] 0.107 | [18] 0.036 | [19] 0.021 | [20] -0.078
active: [13] -0.674

CPQ (UniProt Q9Y646)
UniProt Q9Y646, sequence (Q9Y646 whole entry, looked up): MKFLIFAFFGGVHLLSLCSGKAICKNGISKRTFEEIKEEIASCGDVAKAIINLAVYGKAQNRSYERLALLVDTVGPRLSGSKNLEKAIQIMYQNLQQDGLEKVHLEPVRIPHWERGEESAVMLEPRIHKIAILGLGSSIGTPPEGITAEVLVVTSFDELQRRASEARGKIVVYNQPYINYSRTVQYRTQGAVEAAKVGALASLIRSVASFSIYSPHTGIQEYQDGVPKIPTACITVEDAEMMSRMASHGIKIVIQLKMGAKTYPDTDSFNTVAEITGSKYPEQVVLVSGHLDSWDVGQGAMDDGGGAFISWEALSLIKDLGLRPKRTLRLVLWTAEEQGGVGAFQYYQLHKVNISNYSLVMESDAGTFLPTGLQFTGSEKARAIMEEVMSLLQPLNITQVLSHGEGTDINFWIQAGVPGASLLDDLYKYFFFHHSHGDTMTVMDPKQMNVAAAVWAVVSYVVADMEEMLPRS
inactive: [2] 0 | [3] 0.017 | [4] 0.053 | [5] 0.069 | [6] -0.046 | [7] 0.012 | [8] -0.025 | [9] 0.031 | [10] 0.044 | [11] 0.083 | [12] -0.01 | [13] -0.011 | [14] 0.072 | [15] 0.012 | [16] -0.043 | [17] 0.038 | [18] -0.004 | [19] 0.03 | [20] 0.009
active: [1] -0.207

CLPTM1L (UniProt Q96KA5)
UniProt Q96KA5, sequence (Q96KA5 whole entry, looked up): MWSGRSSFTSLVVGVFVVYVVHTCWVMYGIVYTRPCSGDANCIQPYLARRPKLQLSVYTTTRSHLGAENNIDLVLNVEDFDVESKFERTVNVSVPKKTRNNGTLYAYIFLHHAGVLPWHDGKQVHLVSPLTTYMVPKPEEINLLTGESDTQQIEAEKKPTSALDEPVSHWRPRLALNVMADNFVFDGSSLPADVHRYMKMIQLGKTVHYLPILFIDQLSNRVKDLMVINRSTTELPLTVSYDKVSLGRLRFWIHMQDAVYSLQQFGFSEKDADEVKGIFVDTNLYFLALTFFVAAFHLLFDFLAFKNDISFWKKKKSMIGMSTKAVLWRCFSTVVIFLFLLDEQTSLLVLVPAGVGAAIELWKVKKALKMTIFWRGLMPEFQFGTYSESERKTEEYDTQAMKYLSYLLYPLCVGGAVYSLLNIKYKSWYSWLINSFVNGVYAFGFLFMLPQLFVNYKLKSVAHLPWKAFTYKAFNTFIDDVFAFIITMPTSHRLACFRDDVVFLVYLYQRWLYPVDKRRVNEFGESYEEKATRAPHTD
inactive: [1] -0.186 | [2] 0.07 | [3] -0.103 | [4] 0.009 | [5] -0.045 | [6] -0.016 | [7] -0.042 | [8] 0.011 | [9] -0.056 | [10] 0.02 | [11] -0.007 | [12] 0.007 | [13] -0.148 | [14] -0.019 | [15] 0.025 | [16] 0.023 | [17] 0.044 | [18] 0.02 | [19] -0.072 | [20] 0.002

CCNK isoform 4 (UniProt O75909)
UniProt O75909, sequence (O75909 whole entry, looked up): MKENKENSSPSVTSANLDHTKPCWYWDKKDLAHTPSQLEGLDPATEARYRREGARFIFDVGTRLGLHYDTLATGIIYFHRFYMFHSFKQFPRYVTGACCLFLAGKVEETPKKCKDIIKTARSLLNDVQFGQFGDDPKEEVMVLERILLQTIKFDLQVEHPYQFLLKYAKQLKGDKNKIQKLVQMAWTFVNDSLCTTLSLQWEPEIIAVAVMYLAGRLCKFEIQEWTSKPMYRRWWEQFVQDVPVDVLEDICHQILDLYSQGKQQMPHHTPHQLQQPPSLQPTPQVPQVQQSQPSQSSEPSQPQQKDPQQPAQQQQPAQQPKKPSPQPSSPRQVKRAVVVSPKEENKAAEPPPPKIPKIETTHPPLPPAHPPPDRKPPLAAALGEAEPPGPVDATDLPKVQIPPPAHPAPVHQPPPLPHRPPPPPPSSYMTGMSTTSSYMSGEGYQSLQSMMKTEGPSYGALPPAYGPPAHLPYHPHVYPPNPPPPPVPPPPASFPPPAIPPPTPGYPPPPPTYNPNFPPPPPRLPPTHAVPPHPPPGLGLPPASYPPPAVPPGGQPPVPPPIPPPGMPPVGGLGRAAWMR
active: [20] -0.305
inactive: [1] 0.106 | [2] -0.021 | [3] 0.045 | [4] 0.046 | [5] -0.013 | [6] -0.025 | [7] -0.118 | [8] -0.069 | [9] 0.096 | [10] 0.006 | [11] -0.053 | [12] -0.104 | [13] 0.044 | [14] -0.091 | [15] -0.044 | [16] -0.021 | [17] -0.007 | [18] -0.046 | [19] 0.006

CCNT1 (UniProt O60563)
inactive: [1] 0.062 | [2] 0.036 | [3] 0.027 | [4] -0.272 | [5] -0.016 | [6] -0.301 | [7] -0.051 | [8] -0.122 | [9] 0.142 | [10] -0.093 | [11] -0.027 | [12] -0.03 | [13] -0.021 | [14] -0.02 | [15] 0.034 | [16] 0.176 | [17] 0.053 | [18] 0 | [19] 0.047 | [20] -0.094

CD55 isoform 7 (UniProt P08174)
UniProt P08174, sequence (P08174 whole entry, looked up): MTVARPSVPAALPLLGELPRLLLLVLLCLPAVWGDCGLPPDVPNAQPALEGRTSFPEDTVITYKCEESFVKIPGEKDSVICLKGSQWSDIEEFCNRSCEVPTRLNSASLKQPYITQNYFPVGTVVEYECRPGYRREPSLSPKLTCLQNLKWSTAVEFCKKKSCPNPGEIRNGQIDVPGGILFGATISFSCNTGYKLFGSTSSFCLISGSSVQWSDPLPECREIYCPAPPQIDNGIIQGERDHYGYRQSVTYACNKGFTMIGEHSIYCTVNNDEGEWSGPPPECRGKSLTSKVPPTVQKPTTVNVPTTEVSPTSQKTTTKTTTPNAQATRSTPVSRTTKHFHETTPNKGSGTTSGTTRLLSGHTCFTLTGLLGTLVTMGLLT
inactive: [1] 0.168 | [2] -0.06 | [3] 0.086 | [4] 0.027 | [5] 0.096 | [6] -0.026 | [7] -0.051 | [8] -0.012 | [9] -0.027 | [10] -0.075 | [11] -0.048 | [12] 0.028 | [13] 0.128 | [14] 0.108 | [15] 0.018 | [16] -0.044 | [17] 0.009 | [18] -0.006 | [19] -0.043 | [20] -0.047

CDC123 (UniProt O75794)
UniProt O75794, sequence (O75794 whole entry, looked up): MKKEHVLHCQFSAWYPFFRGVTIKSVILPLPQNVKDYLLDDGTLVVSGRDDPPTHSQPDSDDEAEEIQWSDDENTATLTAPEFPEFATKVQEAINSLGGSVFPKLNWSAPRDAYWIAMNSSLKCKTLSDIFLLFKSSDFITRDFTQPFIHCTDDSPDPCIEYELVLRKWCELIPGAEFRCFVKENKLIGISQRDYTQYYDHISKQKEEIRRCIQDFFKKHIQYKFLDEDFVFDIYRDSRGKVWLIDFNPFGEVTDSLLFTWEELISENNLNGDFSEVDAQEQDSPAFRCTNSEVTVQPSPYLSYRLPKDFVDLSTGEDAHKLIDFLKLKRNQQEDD
inactive: [1] 0.015 | [2] -0.013 | [3] -0.084 | [4] 0.079 | [5] -0.032 | [6] 0.018 | [7] 0.029 | [8] -0.04 | [9] -0.031 | [10] -0.006 | [11] -0.029 | [12] 0.045 | [13] -0.077 | [14] -0.01 | [15] 0.026 | [16] 0.032 | [17] 0.045 | [18] -0.048 | [19] 0.011 | [20] -0.056

CEPT1 (UniProt Q9Y6K0)
inactive: [1] -0.048 | [2] 0.032 | [3] -0.052 | [4] 0.156 | [5] -0.008 | [6] 0.044 | [7] 0.031 | [8] -0.014 | [9] -0.055 | [10] -0.012 | [11] -0.065 | [12] -0.101 | [13] -0.215 | [14] -0.156 | [15] 0.065 | [16] -0.078 | [17] -0.023 | [18] -0.014 | [19] -0.054 | [20] -0.085

CKB (UniProt P12277)
inactive: [1] 0.02 | [2] 0.02 | [3] 0.051 | [4] 0.037 | [5] -0.142 | [6] -0.008 | [7] 0.081 | [8] 0.01 | [9] -0.057 | [10] 0.062 | [11] -0.035 | [12] -0.02 | [13] -0.117 | [14] -0.033 | [15] -0.001 | [16] -0.023 | [17] -0.046 | [18] -0.117 | [19] -0.04 | [20] -0.018

COX5A (UniProt P20674)
UniProt P20674, sequence (P20674 whole entry, looked up): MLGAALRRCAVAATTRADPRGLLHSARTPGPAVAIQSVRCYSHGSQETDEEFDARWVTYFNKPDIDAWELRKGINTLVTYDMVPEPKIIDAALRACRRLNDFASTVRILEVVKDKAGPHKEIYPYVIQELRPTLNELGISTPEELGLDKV
active: [8] 0.422
inactive: [1] -0.079 | [2] -0.003 | [3] 0.067 | [4] -0.023 | [5] 0.06 | [6] -0.067 | [7] 0.109 | [9] 0.103 | [10] 0.021 | [11] 0.019 | [12] 0.103 | [13] 0.117 | [14] 0.024 | [15] 0.024 | [16] -0.078 | [17] -0.041 | [18] -0.055 | [19] -0.228 | [20] -0.046
